Source: publication PMC4552634, “A New Set of Chemical Starting Points with Plasmodium falciparum Transmission-Blocking Potential for Antimalarial Drug Discovery” (PLoS ONE, 2015)
Like-named read-outs stand apart in the source and are kept apart here. The whole screen tested about 13,000 compounds, of which about 3,200 (25%) showed an effect of 50% or more. Some of the results follow.

Test system: P. falciparum stage V gametocytes
Set-up: BacTiter-Glo ATP luminescence viability of purified stage V gametocytes in 384-well plates, per cent inhibition versus DMSO
Details: 48 h, 5 µM, inhibitor

Row | Compound | % Inhibition | % Inhibition (% Inhibition)
1 | Cc1cccc2[nH]cc(C3CCN(CCC4CCN(C(=O)/C=C/c5ccc(Cl)c(Cl)c5)CC4)CC3)c12 [TCMDC-140124] | -19.67% | –
2 | CCn1nc(C(=O)NC2CCOc3ccccc32)c2ccccc2c1=O (stereo not drawn) [TCMDC-124816] | 60.74% | –
3 | COc1ccc2nccc([C@@H](O)CN3CCC(NCc4nc5c(cc4Cl)SCC(=O)N5)C(F)C3)c2c1 (stereo partly drawn) [TCMDC-141679] | – | -19.09%
4 | CCCCCn1c(Sc2ccc(C#N)c([N+](=O)[O-])c2)nnc1-c1cccc(Cl)c1 [TCMDC-135593] | -8.18% | –
5 | CCNS(=O)(=O)c1ccc(Oc2ccc([N+](=O)[O-])cc2)cc1 [TCMDC-137451] | -0.3916% | –
6 | Cc1nn(-c2ccccc2)c2c1C(c1ccc(C(C)C)cc1)N1C(=N2)N(Cc2ccccc2)c2ccccc21 (stereo not drawn) [TCMDC-123903] | -90.94% | –
7 | CS(=O)(=O)Nc1ccc2[nH]cc(C3CCN(CC4CCC(NC(=O)/C=C/c5ccc(Cl)c(Cl)c5)CC4)CC3)c2n1 (stereo not drawn) [TCMDC-140088] | 4.239% | –
8 | CCC(C)CN1C(=O)C(c2ccccc2)(c2ccccc2)N=C1N (stereo not drawn) [TCMDC-136799] | -2.713% | –
9 | O=C(Nc1ccc(CN2CCN(S(=O)(=O)c3cccc(Cl)c3)CC2)cc1)c1cccs1 [TCMDC-136319] | 27.89% | –
10 | OCC1CCN(Cc2cccc(C#Cc3cc4ncnc(Nc5ccc(OCc6cccc(F)c6)c(Cl)c5)c4s3)n2)CC1 [TCMDC-138841] | 11.44% | –
11 | Cc1ccc(Cl)cc1NC(=O)c1c(-c2ccccc2Cl)noc1C [TCMDC-124175] | -15.67% | –
12 | COc1ccc(CCn2c(=N)c(C(=O)NCc3ccc(C)cc3)cc3c(=O)n4ccccc4nc32)cc1 [TCMDC-124475] | 27.16% | –
13 | COc1cccc(C(=O)NC(c2ccccc2OC)c2cc(Cl)c3cccnc3c2O)c1 (stereo not drawn) [TCMDC-125612] | 79.98% | –
14 | Cc1ccc(O)c(-c2cc(C(=O)Nc3ccc(S(=O)(=O)N4CCCC(C)C4)cc3)[nH]n2)c1 (stereo not drawn) [TCMDC-125202] | -32.7% | –
15 | CN(C)c1cc2c(Nc3ccc4nc(Cc5ccccc5)[nH]c4c3)ncnc2cn1 [TCMDC-137304] | -2.875% | –
16 | Cc1noc(C)c1-c1cccc(CNCc2cccc(-c3ccc(-c4nc5cccc(C)c5[nH]4)s3)c2)c1.O=C(O)C(F)(F)F [TCMDC-133059] | -9.203% | –
17 | CCOc1ccc2nc(C)cc(NN=Cc3ccccc3Cl)c2c1 [TCMDC-142090] | 95.12% | –
18 | COc1ccc(C2C(C(=O)OC3CCCCC3)=C(C)NC3=C2C(=O)CCC3)cc1Br (stereo not drawn) [TCMDC-125070] | -15.5% | –
19 | Cc1cc2c(cc1C(F)(F)F)N(C(=O)Nc1cnc(OCCN(C)C)c(C(F)(F)F)c1)CC2 [TCMDC-139848] | 26.2% | –
20 | NC(=O)C1CCN(Cc2cccc(-c3cccc(-c4nc5cc(C(F)(F)F)ccc5[nH]4)c3)c2)CC1.O=C(O)C(F)(F)F [TCMDC-132696] | -65.64% | –
21 | Cn1c(=N)cc(-c2ccc(Br)cc2)c2c(=O)[nH]c(N)nc21 [TCMDC-137743] | 6.431% | –
22 | NC(N)=Nc1nc(-c2ccc(NCc3ccc(CNc4cccc(-c5csc(N=C(N)N)n5)c4)cc3)cc2)cs1 [TCMDC-140699] | 83.03% | –
23 | COc1ccc2nccc([C@@H](O)CN3CCC(NCc4ccc5c(c4)NC(=O)CO5)CC3)c2c1 [TCMDC-140793] | 20.76% | –

Row | Compound | % Inhibition | % Inhibition (% Inhibition)
24 | Cc1cccc2nc(-c3ccc(-c4cccc(NC(=O)Nc5ccc(Cl)cc5)c4)s3)[nH]c12 [TCMDC-133175] | 74.56% | –
25 | COc1ccc2nc(C)cc(NN=Cc3ccccc3[N+](=O)[O-])c2c1 [TCMDC-142087] | 48.43% | –
26 | COc1cc(Nc2nccc(N3CCC(NC(=O)c4cc5ccccc5s4)C3)n2)cc(OC)c1OC (stereo not drawn) [TCMDC-133624] | 0.1379% | –
27 | O=S(=O)(NCCN1CCCC1)c1ccc(-c2cccc(CNC3Cc4ccccc4C3)c2)s1 [TCMDC-132217] | 90.5% | –
28 | COc1ccc2ncc(F)c(CCN3CCC[C@H](CNCc4ccc5c(n4)NC(=O)CS5)C3)c2n1 [TCMDC-136318] | 98.5% | –
29 | c1ccc(Oc2ccc(Nc3ccnc4ccc(-c5ccccn5)cc34)cc2)cc1 [TCMDC-138118] | -22.81% | –
30 | CCc1ccc(CNCC(CCNc2cc(=O)c3ccccc3[nH]2)NCc2cc(Br)cc(Br)c2)o1 (stereo not drawn) [TCMDC-140346] | 67.8% | –
31 | CN(C)CCOc1ccc(-n2c(-c3nonc3N)nc3cncc(-c4ccc(F)cc4)c32)cc1 [TCMDC-134178] | -7.095% | –
32 | Cc1cc(NC(=O)NCCN2CCC(NC(=O)c3ccc(F)cc3)CC2)c2ccccc2n1 [TCMDC-136173] | 91.01% | –
33 | CC1(C)C(=O)Nc2ccccc2N1C(=O)CN1CCN(c2ccccc2O)CC1 [TCMDC-124856] | -25.41% | –
34 | CC(=O)N(C)c1cccc(C(=O)Nc2ccc(-c3cccc(-c4nc5ccc(C(F)(F)F)cc5[nH]4)c3)cc2)c1 [TCMDC-137070] | -32.74% | –
35 | CN1CCN(Cc2cc3cc(NC(=O)/C=C/c4ccc(Cl)cc4)ccc3s2)CC1 [TCMDC-135631] | -73.77% | –
36 | c1ccc2c(c1)ncc1c3ccccc3[nH]c21 [TCMDC-131258] | -7.104% | –
37 | Cc1cccc(NC(=S)NC2CCN(CCCCCNC(=O)/C=C/c3ccc(Cl)c(Cl)c3)CC2)c1 [TCMDC-139390] | -46.46% | –
38 | CN1CCN(c2ccc(Nc3ncc([N+](=O)[O-])c(Nc4ccccc4O)n3)cc2)CC1 [TCMDC-141372] | 99.51% | –
39 | COc1cccc(CN2CCC(CCOC(c3ccccc3)c3ccccc3)CC2)c1O [TCMDC-136041] | -8.929% | –
40 | CCCN(CCC)CC(O)COc1ccccc1C(=O)Nc1ccccc1 (stereo not drawn) [TCMDC-125708] | -0.1626% | –
41 | O=C(C=Cc1ccc(F)cc1)N1CCN(S(=O)(=O)c2ccc(Cl)cc2)CC1 [TCMDC-125028] | 63.42% | –
42 | O=C(NCc1ccccc1F)c1ccc(N2CCC(NCc3cccc(-n4cccn4)c3)CC2)cc1 [TCMDC-124670] | 2.936% | –
43 | COc1ccccc1N1CCN(CCCCNC(=O)c2ccc(NC(=O)c3ccc4ccccc4c3)cc2)CC1 [TCMDC-138109] | -15.04% | –
44 | CCCCN1CCCC[C@H]1[C@@H](O)c1ccnc2ccc(OCC)cc12 [TCMDC-132037] | -41.99% | –
45 | CCCN(CCC)S(=O)(=O)c1ccc(C(=O)N2CCC(C(=O)OCC)CC2)cc1 [TCMDC-139301] | 16.88% | –
